# Reference: the supplement of paper PMC10723795
# ± gives the standard deviation of the averaged measurements.
# How the values were obtained:
# DLD1 = test: nucleolar normality score relative to DMSO (fraction of DMSO control); RPE1 is a non-cancer human cell line; higher = more normal nucleoli (less nucleolar stress)
# Method: (§1)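 Selected screen hits were validated in hTERT lines (BJ5TA, CHON-002, RPE1) and cancer lines (DLD1, HCT116). Cells were immunostained for nucleolin and UBF and the nucleolar normality score was measured per field of view, with 4 fields per drug. Scores are normalized to each cell line's own DMSO control. Dose and time are not stated for this panel.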
# HCT116 = test: as above
# Method: as §1
structure (smiles),measurement,setting,value
CC[C@@]1(O)C(=O)OCc2c1cc1n(c2=O)Cc2cc3ccccc3nc2-1 [Camptothecin],nucleolar normality score,DLD1,0.402 ± 0.049
same,nucleolar normality score,HCT116,0.407 ± 0.015
